Reference: PubChem BioAssay (NCI)
Values joined by “and” are separate entries in the source; they are usually repeats but may differ in a detail not shown here. Equal values may be shown once. This is part of a sample that, as a whole, favours compounds with a hit. Of some 79,000 tested, about 15% had one in any assay. Active and inactive are the calls of the source. Cut-off read from the data, not from the text of the source: active = growth inhibition above about 70%; inactive = the rest.

Legend:
[1] = NCI Yeast Anticancer Drug Screen. Data for the rad50 strain (AID 155);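 note: 0% = growth of vehicle-only cultures of the same strain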; details: S. cerevisiae rad50 strain growth inhibition; at 50.0 µM; hits give high values
In short: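 Compounds were tested on a yeast strain with an engineered DNA damage repair alteration; the reported value is growth inhibition normalised to vehicle treatment.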

[2] = NCI Yeast Anticancer Drug Screen. Data for the mec2-1 strain (AID 157); details: S. cerevisiae mec2-1 strain, at 50.0 µM, hits give high values
In short: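 Using mec2-1 yeast: add compound, measure growth, express inhibition versus vehicle-treated cultures.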

[3] = NCI Yeast Anticancer Drug Screen. Data for the sgs1 mgt1 strain (AID 161);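 note: 0% = growth of cultures given vehicle only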; details: S. cerevisiae sgs1 mgt1 strain, at 50.0 µM, hits give high values
In short: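 Growth of a repair-deficient yeast mutant was monitored after compound treatment and expressed as inhibition relative to vehicle-treated cultures.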

[4] = NCI Yeast Anticancer Drug Screen. Data for the cln2 rad14 strain (AID 165);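 note: 0% = growth equal to vehicle treated cultures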; details: S. cerevisiae cln2 rad14 strain, at 50.0 µM, hits give high values
In short: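 Yeast strain cln2 rad14, bearing defects in cell cycle control and DNA repair, serves as the test system; values reflect growth inhibition compared with vehicle.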

[5] = NCI Yeast Anticancer Drug Screen. Data for the bub3 strain (AID 167); details: S. cerevisiae bub3 mutant strain, at 50.0 µM, hits give high values
In short: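 Growth of a checkpoint-deficient yeast mutant is measured after compound exposure. Values represent inhibition relative to vehicle.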

[6] = NCI Yeast Anticancer Drug Screen. Data for the mlh1 rad18 strain (AID 175); details: S. cerevisiae mlh1 rad18 strain growth inhibition; at 50.0 µM; hits give high values
In short: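 Steps: expose repair-defective yeast to compound; measure growth; express inhibition against vehicle-treated controls.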

| Compound | growth inhibition [1] | growth inhibition [2] | growth inhibition [3] | growth inhibition [4] | growth inhibition [5] | growth inhibition [6] |
| --- | --- | --- | --- | --- | --- | --- |
| NCCN1CC2CCC(CC2)C1 | -53.1% (inactive) | -48.3% (inactive) | -27.1% (inactive) | -5.75% (inactive) | -3.55% (inactive) | -11.7% (inactive) |
| CC(Cc1ccccc1)NC(=O)/C=C/C(=O)O (centres undefined) | 5.9% (inactive) | 4.25% (inactive) | 9.6% (inactive) | -6.95% (inactive) | 36.8% (inactive) | 11.9% (inactive) |
| C1CC2CCC(N3CCCC3)C(C1)C21OCCO1 (centres undefined) | 11.3% (inactive) | 9.75% (inactive) | 5.05% (inactive) | -3.2% (inactive) | 6.45% (inactive) | -8.9% (inactive) |
| CCCCC1(CCS)C(=O)NC(=O)NC1=O | -5.55% (inactive) | -11.8% (inactive) | -4.75% (inactive) | -10.1% (inactive) | -4.05% (inactive) | -17.1% (inactive) |
| CC(NC(=O)C(c1ccccc1)c1ccccc1)C(=O)O (centres undefined) | 2.35% (inactive) | 12.6% (inactive) | -1.5% (inactive) | -17.2% (inactive) | 1.4% (inactive) | 14.9% (inactive) |
| NC(Cc1ccccc1)c1nccs1 (centres undefined) | -8.95% (inactive) | -26.6% (inactive) | -7.65% (inactive) | 11.2% (inactive) | -30.1% (inactive) | -2.6% (inactive) |
| CN(C)C(=O)Sc1c(Cl)cc(S(=O)(=O)F)cc1[N+](=O)[O-] | 22.9% (inactive) | 19.1% (inactive) | 27.9% (inactive) | 29.9% (inactive) | 8.9% (inactive) | 20.6% (inactive) |
| COc1ccc(N=NC(=O)NC(CC(C)C)C(=O)NCC(=O)O)cc1 (centres undefined) | -0.8% (inactive) | 2.45% (inactive) | 10.4% (inactive) | 28.8% (inactive) | 5.35% (inactive) | 5.35% (inactive) |
| O=C1CC(c2cccc(Br)c2)n2cccc21 (centres undefined) | 9.9% (inactive) | -1.1% (inactive) | 9.95% (inactive) | 37.5% (inactive) | 13.8% (inactive) | -5.7% (inactive) |
| CCC1(Sc2ncnc3c2ncn3C2OC(CO)C(O)C2O)C(=O)NC(=O)NC1=O (centres undefined) | 4.5% (inactive) | 2.7% (inactive) | -7.95% (inactive) | 16.9% (inactive) | -6.05% (inactive) | -7.2% (inactive) |
| NC1=NC(=O)C(c2ccccc2)(c2ccccc2)O1 | -1% (inactive) | -8.6% (inactive) | 5.95% (inactive) | -0.65% (inactive) | -19.3% (inactive) | -4.15% (inactive) |
| CCCCCCN1C(C)C1C(C)C (centres undefined) | 5.7% (inactive) | 12.2% (inactive) | 2.25% (inactive) | -3.8% (inactive) | -4.15% (inactive) | 1.6% (inactive) |
| O=C(CCl)N(CCO)CCO | -0.85% (inactive) | 1.5% (inactive) | -2.4% (inactive) | -30.7% (inactive) | 6.3% (inactive) | 0.95% (inactive) |
| S=C(N/N=C/c1ccc(Cl)cc1)NC1CN2CCC1CC2 (centres undefined) | -1.6% (inactive) | 9.6% (inactive) | -22.1% (inactive) | -15.8% (inactive) | -7.9% (inactive) | 11.7% (inactive) |
| CCCCC(CC)COP(OCC(CC)CCCC)OCC(CC)CCCC.[Br][Hg][Br] (centres undefined) | 4.55% (inactive) | -3.1% (inactive) | -10.8% (inactive) | -8.25% (inactive) | -8.95% (inactive) | -6.4% (inactive) |
| COc1ccc(C(=O)Cc2c(C(=O)c3ccccc3)c3ccccc3n2C(=O)c2ccccc2)cc1 | -2.45% (inactive) | -18.5% (inactive) | -9.5% (inactive) | -57.6% (inactive) | -23.4% (inactive) | 5.75% (inactive) |
| NC(Cc1ccccc1)c1ccccc1 (centres undefined) (tested in a mixture with another compound) | 0.6% (inactive) | -17.4% (inactive) | -6.4% (inactive) | 9.7% (inactive) | 2.6% (inactive) | 2.55% (inactive) |
| COc1ccc(C[C@@H]2NC[C@@H](O)[C@@H]2OC(C)=O)cc1 | 91.3% (active) | 93.2% (active) | 93.2% (active) | 91.8% (active) | 92.2% (active) | 91.3% (active) |
| COc1ccc(NC(=O)/C(=N/NC(N)=S)C2C(=O)NC(=S)NC2=O)c(OC)c1 | -17.4% (inactive) | -4% (inactive) | -4.55% (inactive) | -21.9% (inactive) | -8.9% (inactive) | -25% (inactive) |
| COC(=O)C(C)N(CCCl)P(=O)(N1CC1)N1CC1 (centres undefined) | 5.4% (inactive) | 8.2% (inactive) | 11.4% (inactive) | 9.1% (inactive) | 4.35% (inactive) | 1.85% (inactive) |
| c1ccc([C@H]2N[C@@H]2c2ccccn2)cc1 | 22.6% (inactive) | 32.5% (inactive) | 32.5% (inactive) | -4.35% (inactive) | 19.5% (inactive) | 13.2% (inactive) |
| N.N.N.O=N[O-].O=N[O-].O=N[O-].[Co+3] | -2.05% (inactive) | 9.65% (inactive) | -6.25% (inactive) | 18.6% (inactive) | 6.5% (inactive) | -10.4% (inactive) |

| Compound | growth inhibition [1] | growth inhibition [2] | growth inhibition [3] | growth inhibition [4] | growth inhibition [5] | growth inhibition [6] |
| --- | --- | --- | --- | --- | --- | --- |
| O=C(O)C1CCCC(C(=O)O)[N-]1.O=C(O)C1CCCC(C(=O)O)[N-]1.[Cr+2] (centres undefined) | 31% (inactive) | -3.5% (inactive) | 15.8% (inactive) | -14.5% (inactive) | -2% (inactive) | 14.3% (inactive) |
| N=C(N)c1nn[nH]n1 | -18.9% (inactive) | -5.25% (inactive) | -19.8% (inactive) | 1.75% (inactive) | -7.05% (inactive) | -27.3% (inactive) |
| COc1cc2[nH]cc(CN(C)C)c2cc1OC | 3% (inactive) | -0.55% (inactive) | -11.2% (inactive) | -18.9% (inactive) | -0.25% (inactive) | -7.35% (inactive) |
| Cc1ccc(Cl)c([N+](=O)[O-])c1 | -23.7% (inactive) | -52.5% (inactive) | -30.4% (inactive) | -3.25% (inactive) | -20.1% (inactive) | -9.75% (inactive) |
| CC1OC(O[C@H]2C[C@@H](O)[C@]3(CO)[C@H]4[C@H](O)C[C@]5(C)[C@@H](C6=CC(=O)OC6)CC[C@]5(O)[C@@H]4CC[C@]3(O)C2)C(O)C(O)C1O (some centres undefined) | -6.7% (inactive) | 1.15% (inactive) | 5.05% (inactive) | 20.9% (inactive) | -1.2% (inactive) | -47.5% (inactive) |
| Clc1ccc([As](c2ccc(Cl)cc2)c2ccc(Cl)cc2)cc1 | 77.5% (active) | 48.1% (inactive) | 74.3% (active) | 13.7% (inactive) | 30.5% (inactive) | 48.4% (inactive) |
| CN(C/C=C/CN(C)N=O)N=O | 10.1% (inactive) | 2.05% (inactive) | 3.75% (inactive) | -16.9% (inactive) | 20.4% (inactive) | 1.05% (inactive) |
| Cc1cc(Cl)ccc1N | 32.4% (inactive) | 6.1% (inactive) | 0.65% (inactive) | 12.2% (inactive) | 24.4% (inactive) | 21.4% (inactive) |
| CC(=O)NN=C(N)N | 3.15% (inactive) and -2% (inactive) | -1.5% (inactive) and 2.75% (inactive) | -0.55% (inactive) and 11.7% (inactive) | -29.9% (inactive) and -24.1% (inactive) | -6.75% (inactive) and -10.2% (inactive) | 14.1% (inactive) and 5.9% (inactive) |
| CCCOC(=O)c1cncn1C(C)c1ccccc1 (centres undefined) | 4.4% (inactive) | 18.7% (inactive) | 37.5% (inactive) | 10.7% (inactive) | 35.6% (inactive) | 31.4% (inactive) |
| O=C(CN1CCOCC1)c1ccc2ccccc2c1 | 10.1% (inactive) | 2.05% (inactive) | 8.4% (inactive) | -14.4% (inactive) | 17% (inactive) | 9.85% (inactive) |
| O=NN1CCNCC1 | -20.1% (inactive) and -11.3% (inactive) | -16.1% (inactive) and -24.3% (inactive) | -16.7% (inactive) and -13.2% (inactive) | -24.5% (inactive) and -9.25% (inactive) | -5.9% (inactive) and -6.1% (inactive) | 8.2% (inactive) and -2.55% (inactive) |
| CNC(=O)Oc1ccc(C=Nc2cccc([N+](=O)[O-])c2)cc1 | 2.9% (inactive) | 37.4% (inactive) | 14.7% (inactive) | 0.65% (inactive) | 34.9% (inactive) | 32.5% (inactive) |
| CC[n+]1c(-c2ccccc2)c2cc(N)ccc2c2ccc(N)cc21 (tested in a mixture with another compound) | 98.5% (active) | 88.8% (active) | 95% (active) | 54.5% (inactive) | 74.9% (active) | 85.5% (active) |
| CC[C@]12C=CCN3CC[C@@]4(c5ccc(OC)cc5N(C)[C@H]4[C@@](O)(C(=O)OC)[C@@H]1OC(C)=O)[C@@H]32 | 30.7% (inactive) | -6.5% (inactive) | 18.3% (inactive) | 19.8% (inactive) | 20.9% (inactive) | 8.35% (inactive) |
| COc1ccc2c(c1)C(=O)C(N)C2 (centres undefined) | 2% (inactive) | 1.95% (inactive) | 0.5% (inactive) | -21.6% (inactive) | 7.4% (inactive) | 20.1% (inactive) |
| C(#Cc1ccccc1)c1ccccc1 | 29.1% (inactive) | 5.25% (inactive) | 20.3% (inactive) | -13.6% (inactive) | -11.3% (inactive) | -3.6% (inactive) |
| CC(C)CC(=O)[O-].N.N.N.N.N.[Co+3].[O-][Cl+3]([O-])([O-])[O-] | -4.85% (inactive) | 23.4% (inactive) | -19.6% (inactive) | 21.8% (inactive) | -10.1% (inactive) | -19.1% (inactive) |
| CC1NC1c1ccccc1 (centres undefined) | -13.6% (inactive) | -29.3% (inactive) | -6.85% (inactive) | -20.4% (inactive) | -11.8% (inactive) | -19.4% (inactive) |
| CC1([N+](=O)[O-])COP(=O)(OP2(=O)OCC(C)([N+](=O)[O-])CO2)OC1 (centres undefined) | 29.8% (inactive) | 10.2% (inactive) | 28.9% (inactive) | 26.6% (inactive) | 3.85% (inactive) | 20% (inactive) |
| COC1=CC23CCCN2CCc2cc4c(cc2C3C1O)OCO4 (centres undefined) | -6.9% (inactive) and 0.4% (inactive) and -9.15% (inactive) | -23.4% (inactive) and -25.8% (inactive) and -28.7% (inactive) | 16.3% (inactive) and 17.1% (inactive) and 15.6% (inactive) | 4% (inactive) and 8.1% (inactive) and 2.4% (inactive) | -12.8% (inactive) and -5.35% (inactive) and -6.25% (inactive) | -3.85% (inactive) and -1.8% (inactive) and -36% (inactive) |
| COc1cc([C@@H]2c3cc4c(c(O)c3C[C@H]3COC(=O)[C@@H]32)OCO4)cc(OC)c1O | 17.8% (inactive) | -13.9% (inactive) | 14.2% (inactive) | 9.4% (inactive) | 7.2% (inactive) | -14.7% (inactive) |
